# From PubChem BioAssay
# A selection: hits, their analogues and other compounds. The true share with any hit is near 1%.
# RN4220 kill: S. aureus RN4220 growth inhibition; OD600, 16 h; inhibition, % (test concentration not listed); hit rate 0.33% among 330,000; in the data active means inhibition above about 85%;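 further: plate controls were untreated cells for no effect and reference antibiotic for full effect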
# ugtP null kill: kills S. aureus RN4220 lacking UgtP | S. aureus RN4220 ugtP deletion, OD600 growth, 16 h | growth inhibition, % (concentration not given with the values) | AID 1259309 | hit rate 0.54% among 330,000; in the data active means growth inhibition above about 68%;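 further: plate controls were untreated wells for no effect and antibiotic for full effect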
# PriA SSB inh: inhibitors of Klebsiella pneumoniae PriA binding to SSB C-terminal tail | inhibition, % at 33 µM | hit rate 0.6% among 430,000 | AlphaScreen SSBct-PriA binding, biotinylated peptide | AID 1272365; in the data active means inhibition mostly above about 37%, no sharp cut-off; inactive means mostly below about 20%;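 further: plate controls were negative control peptide for no effect and reference peptide for full effect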
# Numbers without * were called inactive; nt = no result given; + = active, no number; ! = not confirmed by another sample.
SMILES,RN4220 kill,ugtP null kill,PriA SSB inh
O=C(Nc1nc(CCC(=O)N2CCN(c3ccccn3)CC2)cs1)c1ccc[nH]c1=O,nt,nt,-4.0
CCCCn1c(NS(=O)(=O)c2ccccc2)c(S(=O)(=O)c2ccccc2)c2nc3ccccc3nc21,nt,nt,63.6*
Cn1c(=NC(=O)/C=C/c2cccc([N+](=O)[O-])c2)sc2cccc(F)c21,nt,nt,4.0
O=C1CCC(C(=O)NCc2cc(-c3ccc(Cl)cc3)on2)N1 (stereo not drawn),nt,nt,-6.0
CCn1c(SCC(=O)Nc2ccc3c(c2)OCCO3)nnc1-c1ccccn1,-0.3,3.0,-2.8
CCCc1ccc(C(=O)NC[C@H](O)c2ccsc2)cc1,nt,nt,-14.0
Cc1nnc(NN=Cc2cc([N+](=O)[O-])c(N3CCC(C)CC3)cc2N2CCC(C)CC2)n1N,0.4,-15.2,42.3*
CNC(=O)c1c(NC(=O)C2=COCCO2)sc2c1CCN(C(=O)OC)C2,94.1*,97.4*,1.0
CN(c1ccc(C(=O)NCc2cccnc2)cc1)S(=O)(=O)c1ccc(Cl)cc1,0.1,1.0,8.6
CCc1nnc(NS(=O)(=O)c2ccc(NC(=S)NC(=O)c3ccc(Br)cc3)cc2)s1,29.1,85.9*,-6.2
O=S(=O)(NCCn1ccnc1-c1ncccn1)c1ccc(Cl)s1,nt,nt,44.0*
CCN1CCCc2cc(CCNC(=O)C(=O)NC(C)(C)C)ccc21,nt,nt,52.1
COc1cc(C(C)=O)ccc1OCC(=O)Nc1c(C)nc2ccccn2c1=O,nt,nt,-28.0
CCc1nc2sc3c(c2c(=O)o1)CCCC3,4.7,4.0,69.5*
Nc1cccc2c1C(=O)N(CC(=O)NC13CC4CC(CC(C4)C1)C3)C2=O,4.4,11.7,-11.0
Cc1nc(C)c(CC(=O)N2CCN(c3ncccn3)CC2)s1,nt,nt,-10.0
Cc1cc(C(=O)Nc2nc(-c3ccccn3)cs2)n(C)n1,nt,nt,117.5*
Cn1cccc1-c1nc2ccc(NC(=O)c3ccccc3)cc2[nH]1,-6.8,-2.1,18.5
O=C(O)c1ccc(-c2sc(Nc3ccccc3)n[n+]2-c2ccc(F)cc2)cc1,-14.0,1.9,-1.1
Cc1nc(NCCNC(=O)Nc2cccc(F)c2C)cc(N(C)C)n1,nt,nt,-14.0
CC1CN(c2ccc([N+](=O)[O-])c3cccnc23)CC(C)N1 (stereo not drawn),-12.0,-4.5,38.3*
NS(=O)(=O)c1ccc(CNC(=O)c2csc(Nc3ccccc3)n2)cc1,nt,nt,-2.0
COc1ccc(/C=C/C(=O)c2c(O)n(CCC3=CCCCC3)c(=O)[nH]c2=O)cc1,88.8*,92.2*,7.8
O=C(c1csc(Nc2ccccc2)n1)N1CCN(c2ccccc2)CC1,nt,nt,21.0*
O=C(Nc1cccnc1)Nc1ccccc1Cl,5.2,-3.2,-8.1
SMILES,RN4220 kill,ugtP null kill,PriA SSB inh
Cn1c(S(=O)(=O)c2ccc([N+](=O)[O-])cc2)nc(Br)c1Br,98.0*,95.0*,1.1
Cc1ccc(NC(=O)CSc2n[nH]c(-c3ccccn3)n2)cc1,0.3,-6.0,96.8*
COc1ccc(-c2sc(Nc3ccccc3)n[n+]2-c2ccc(F)cc2)cc1Br,-1.6,1.2,-0.8
O=C(/C=C/c1ccco1)NCCSc1ncc(-c2ccc(Cl)cc2)[nH]1,nt,nt,30.0
CCc1sc(N(C(=O)Cc2ccccc2)c2cccc(F)c2)nc1-c1ccc(C)cc1,-11.3,55.8,-17.9
COc1cc2sc(=NC(=O)c3cc(C)n(C)n3)n(C)c2cc1OC,nt,nt,-11.0
COc1ccccc1Cn1cnc2c3ccccc3n(Cc3cccc(C(F)(F)F)c3)c2c1=O,nt,nt,-10.0
COc1ccccc1NC(=O)CSc1ccc(-c2ccccn2)nn1,3.5,2.7,88.6*!
O=C(O)CCc1c(F)cccc1Cl,nt,nt,-19.0
O=C(CCc1c(Cl)cccc1Cl)NC[C@H]1CCCN(c2nccs2)C1,nt,nt,-6.0
Cc1nc(-n2cccc2)sc1C(=O)NCCn1nc(-n2cncn2)ccc1=O,nt,nt,10.0
CCCN1CCCc2cc(CCNS(=O)(=O)Cc3ccc(F)cc3)ccc21,nt,nt,77.0*
CCc1cccc2sc(N(CCN3CCOCC3)C(=O)c3cc(C)n(CC)n3)nc12,nt,nt,-10.0
COc1ccc(-c2cn3c(CCC(=O)Nc4nc(C)cs4)csc3n2)cc1,nt,nt,19.0
CCCCCn1c(NC(=O)c2ccco2)c(C(=O)OCC)c2nc3ccccc3nc21,32.6,-1.4,7.4
CC(CC(=O)N1CCC(Cc2ccccc2)CC1)CC1=NS(=O)(=O)c2ccccc2N1 (stereo not drawn),nt,nt,-4.0
Cc1nnc(SCC(=O)N2CCN(c3ccccc3)CC2)c2c1cnn2-c1ccccc1,nt,nt,10.0
COc1ccc(C)cc1NC(=O)c1csc(Nc2ccc(S(C)(=O)=O)cc2)n1,nt,nt,-6.0
O=C1C(=O)N(Cc2cccnc2)C(c2cccc(O)c2)C1=C(O)c1ccc2c(c1)OCCO2 (stereo not drawn),nt,nt,-3.5
Nc1nc2ccc(C(=O)NCCO)cc2s1,nt,nt,81.0*
CCOc1ccc2cccc(NC(=O)c3cc(-c4ccccc4)on3)c2n1,nt,nt,0.0
O=C(c1csc2nc(-c3ccccc3)cn12)N1CCN(c2ccccc2)CC1,nt,nt,+
CN(C)CCCN(C(=O)c1ccc(S(=O)(=O)N2CCCc3ccccc32)cc1)c1nc2c(Cl)cccc2s1,nt,nt,39.0*
O=C(C[n+]1cc(-c2ccc(Cl)c(Cl)c2)n2c1CCC2)N1c2ccccc2Sc2ccccc21,100.3*,100.6*,7.5
CC(=O)Cn1cnc2c(nnn2-c2ccc(Br)cc2)c1=O,nt,nt,0.0
SMILES,RN4220 kill,ugtP null kill,PriA SSB inh
O=C(Nc1cccc(-c2ccc3nnc(-c4cccnc4)n3n2)c1)c1ccccc1[N+](=O)[O-],nt,nt,-1.0
N#Cc1ccc(NC(=O)CSc2nccnc2N2CCSCC2)cc1,nt,nt,9.0
CCOc1ccc(CC(=O)N2CCN(c3ccc(N4CCOCC4)nn3)CC2)cc1OCC,4.5,-5.5,54.5*
CCCCC(=O)OCc1c(-c2ccccc2)ncc2ccccc12,1.4,11.0,-12.1
Cc1nc2c(=O)n(C)c(=O)nc-2n(C)n1,36.6,38.8,-0.1
Cc1ccc2sc(N(CCCN(C)C)C(=O)c3nc4ccccc4s3)nc2c1C,-6.8,-7.3,-0.3
CCCn1c(SCc2ccc(C(=O)OC)o2)nc2c(-c3ccccc3)cn(C)c2c1=O,nt,nt,-8.0
Cn1c(/C=C/c2ccc([N+](=O)[O-])o2)nc2ccccc2c1=O,99.0*,96.6*,-4.3
CCCCCCCCCCSCc1ccc(O)c2ncccc12,nt,nt,57.0
O=C(Nc1cnc(Oc2ccccc2)nc1)Nc1ccc(F)c(Cl)c1,nt,nt,1.0
O=C(Cc1ccc(F)cc1F)NCc1cncc(-c2cccs2)c1,nt,nt,-11.0
NC1=NC[C@H](Cc2ccc(O)cc2)N1CCCCC1CCCCC1,100.3*,100.3*,14.6
Cc1ccc(S(=O)(=O)N(C)N=O)cc1,98.7*,98.6*,-5.5
CCC(=O)NCc1ccc2c(c1)cc(C)n2C,nt,nt,-6.0
O=C(Nc1cccc(Cl)c1)c1cccc(Oc2ccc([N+](=O)[O-])cc2Cl)c1,-12.0,-21.7,-6.3
COc1ccc(Cl)c2sc(NC(=O)c3cccc(F)c3)nc12,nt,nt,-18.0
Cc1ccccc1NC(=O)CCC(=O)NN=Cc1cc([N+](=O)[O-])ccc1O,94.8*,84.8*,0.0
NC(=O)NC(=O)CC1SC(=NN=C2CSC(=O)N2)NC1=O (stereo not drawn),nt,nt,73.6*
Cc1cc(NC(=O)C(=O)NCC(O)c2cn(C)c3ccccc23)no1 (stereo not drawn),nt,nt,12.0
COc1ccc(S(=O)(=O)CC(=O)Nc2nc(-c3ccccn3)cs2)cc1,nt,nt,88.0*
